TEAD-YAP block: TEAD-YAP interaction inhibition | HEK-TIYL cells, TEAD-Gal4/YAP UAS-luciferase luminescence | actives 1.4% (n = 640,000) | inhibition, % at 9.12 µM | AID 1259422; in the data active = inhibition above about 32%;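 also: 0% = median of test compound wells and 100% = reference inhibitor wells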
MITF primary: blocks human microphthalmia-associated transcription factor; O75030; inhibition, % at 2.6 µM; AlphaScreen MITF homodimerization, bead proximity signal; actives 0.91% (n = 650,000); in the data active = inhibition above about 50%;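 also: 0% = vehicle wells with protein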
GPR151 ag: human GPR151 activation; Q8TDV0; PathHunter beta-arrestin GPR151 cells, luminescence; activation, % at 11.2 µM; actives 1% (n = 650,000); AID 1508602; in the data active = activation above about 4.9%;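 also: 0% = median of compound wells and 100% = cells with positive control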
Target sequence (Q8TDV0 whole entry, looked up): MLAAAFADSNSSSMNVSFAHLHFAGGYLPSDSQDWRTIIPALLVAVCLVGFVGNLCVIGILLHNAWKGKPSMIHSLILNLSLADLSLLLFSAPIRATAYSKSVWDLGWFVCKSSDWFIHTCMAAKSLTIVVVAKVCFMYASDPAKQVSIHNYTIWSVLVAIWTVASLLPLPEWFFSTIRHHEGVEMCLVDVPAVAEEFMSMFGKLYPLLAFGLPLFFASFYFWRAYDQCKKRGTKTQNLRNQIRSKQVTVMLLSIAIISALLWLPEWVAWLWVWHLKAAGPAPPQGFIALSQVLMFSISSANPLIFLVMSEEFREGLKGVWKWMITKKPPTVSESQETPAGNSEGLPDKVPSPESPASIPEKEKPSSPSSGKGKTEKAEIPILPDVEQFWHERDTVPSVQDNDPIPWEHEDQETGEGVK
FBW7 activator: human FBW7 E3 ligase activation, primary screen | Q969H0 | AlphaScreen FBW7–phospho-cyclin E peptide binding, activator screen | normalized activity (activation), % at 26.1 µM | actives 0.13% (n = 650,000); in the data active = normalized activity above about 1.9%;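 also: purified mutant Fbw7 with reduced substrate affinity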
GPR151 conf act: human GPR151 activation, confirmation screen | shares compounds with GPR151 ag | GPR151 PathHunter beta-arrestin cells, luminescence, 90 min; % of EA-reagent control over plate median | activation, % at 11.2 µM | 6,700 tested, under 10 active | AID 1508609;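 active = mean percent activation across replicates above the confirmation screen cutoff of 4.91%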
GPR119 counter: activates human GPR119 in a GPR151 counter-screen; AID 1508611; activation, % at 11.2 µM; actives 0.3% (n = 6,700); shares compounds with GPR151 ag; GPR119 PathHunter beta-arrestin cells, luminescence, 90 min; 0 = compound-well median, 100 = enzyme-acceptor control;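 active = mean percent activation in the counterscreen above 29.09%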;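 also: counterscreen on off-target GPR119 to flag nonselective hits from the GPR151 activator screen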
The depositor's hits bear a star; . = no result shown; ! = not confirmed by another sample. Sampled rows, rich in hits. Any-hit rate of the full collection: about 3.5%.

SMILES	TEAD-YAP block	MITF primary	GPR151 ag	FBW7 activator	GPR151 conf act	GPR119 counter
COc1ccc(CN2CCN(Cc3cccs3)C(CCO)C2)c(O)c1 (stereo not drawn)	-14.3	-5.1	5.1*	-0.1	-0.5	-7.8
C=CCn1c(SCC(=O)Nc2ccc(C(=O)OCC)cc2)nnc1-c1ccco1	17.2	0.0	-1.2	0.2	.	.
O=C1Cc2ccccc2N1c1ccccc1	0.1	-6.1	9.9*	0.6	0.9	4.9
O=C1COc2cc(S(=O)(=O)NCc3ccccc3Cl)c(Cl)cc2N1	3.0	5.0	0.9	0.1	.	.
COc1ccc(-c2noc(C(C)c3ccc([N+](=O)[O-])cc3)n2)cc1 (stereo not drawn)	-4.9	4.4	5.1*	0.1	-0.2	1.1
Cc1ccccc1-n1c(Cn2c(=O)sc3ccccc32)nnc1SCc1ccccn1	-1.7	0.6	1.2	-0.4	.	.
Cn1c2c(c(=O)n(C)c1=O)C(c1ccccc1Cl)CC(=O)N2 (stereo not drawn)	5.4	10.4	8.6*	0.0	0.4	9.6
CCOc1ccccc1NC(=O)CCc1nnc2ccc(N3CCCC3)nn12	7.3	6.2	6.7*	-0.1	0.3	1.3
CCOc1ccccc1CN1CCN(C2CCN(c3ccccc3F)CC2)CC1CCO (stereo not drawn)	-5.6	-12.3	11.4*	0.0	1.0	13.7
N#CC1=C2SCC(O)(c3ccccc3)N2C(=O)CC1c1ccccc1F (stereo not drawn)	26.0	0.5	-0.4	-0.2	.	.
COc1cc2nc3c(C#N)cc4cc5ccccc5nc4n3c(=O)c2cc1OC	6.1	15.4	-1.0	0.4	.	.
CCCC(=O)Oc1coc(CSc2nnc(NC(=O)C3CC3)s2)cc1=O	14.2	10.8	5.4*	-0.1	-1.1	-3.7
Cc1c(C(=O)NCC2CCCO2)oc2ccc3c(c12)C=CC(C)(C)O3 (stereo not drawn)	-72.9	10.8	10.1*	0.1	-0.8	-1.8
C/C(=N/NC(=O)c1ccc(O)cc1)c1cccs1	-28.8	17.7	-0.1	0.4	.	.
COc1ccc(/C=N/NC(=O)C(=O)Nc2cccc(Cl)c2)cc1OC	-4.1	-7.2	7.4*	0.0	-0.1	1.8
O=C(CCC(=O)N/N=C/c1ccc(O)cc1O)N/N=C\c1ccc(O)cc1O	5.6	25.5	0.8	-0.6	.	.
CCCN1C(=O)c2ccc(C(=O)NC3=NCCS3)cc2C1=O	-11.1	1.3	9.5*	-0.1	-0.7	-3.9
CCCCOc1ccc(C2C3=C(CC(C)(C)CC3=O)Nc3ccccc3N2C(=O)CC)cc1 (stereo not drawn)	4.8	-8.6	6.7*	0.0	1.1	10.3
COc1ccc(CN2CCN(c3ccc([N+](=O)[O-])cc3)CC2)cc1O	36.4*	49.5	6.7*	0.1	0.2	18.2
CCN(CC)C(=O)COc1ccc2c(C)cc(=O)oc2c1C	-11.0	18.1	-0.2	0.1	.	.
CC(=O)Nc1ccccc1OC(F)F	-2.6	7.3	7.1*	0.0	0.6	12.5
CCN1CCN(CCOc2cccc3ccccc23)CC1	13.7	-17.2	0.0	-0.1	.	.
Cc1c(Cl)cccc1N(CC(=O)Nc1ccc(F)c(Cl)c1)S(C)(=O)=O	5.0	-9.7	5.5*	-0.2	1.6	-1.8
CC(=O)N1c2ccccc2NC2=C(C(=O)CC(C)(C)C2)C1c1ccccn1 (stereo not drawn)	-9.4	-21.2	5.2*	0.1	0.4	8.2
Cc1cc(NC(=O)c2cc([N+](=O)[O-])ccc2Br)ccc1NC(=O)c1ccccc1	6.5	-5.1	0.0	-0.1	.	.
SMILES	TEAD-YAP block	MITF primary	GPR151 ag	FBW7 activator	GPR151 conf act	GPR119 counter
C=CCOc1cccc(C(Nc2cc(C)ccn2)c2ccc3ccc(C)nc3c2O)c1 (stereo not drawn)	16.9	-60.0	-1.3	-0.1	.	.
CC1=[N+]([O-])C(C)(C)C(c2ccc(C)o2)=[N+]1[O-]	1.2	6.6	0.6	0.0	.	.
CC(=O)Nc1ccc(Nc2nc(Nc3ccc(N4CCOCC4)cc3)nc3c2ncn3-c2ccccc2)cc1	-2.2	8.4	-1.8	0.0	.	.
CC1(C)C=C(c2ccc(O)cc2O)CC(C)(C)N1	4.0	-16.8	-0.1	-0.1	.	.
CCOc1cc(C2CC(=O)NC3=C2C(=O)C(C(=O)OC)C(C)C3)cc(Cl)c1O (stereo not drawn)	-12.2	-6.5	8.3*	-0.1	-0.4	-3.7
CC1=C(C(=O)OCCOc2ccccc2)C(c2cccc(Oc3ccccc3)c2)NC(=O)N1 (stereo not drawn)	3.0	12.7	-0.6	0.2	.	.
Cc1ccc(C(=O)NC(=S)Nc2cc(-c3nc4ncccc4o3)ccc2Cl)cc1	-1.0	-7.2	-0.1	-0.1	.	.
CCCOc1ccccc1/C=C1/C(=O)ON=C1C	5.7	19.3	7.4*	0.0	-0.8	-2.5
Cc1ccccc1Cn1c(=O)c2c(nc3n2CCCN3c2ccc(F)cc2)n(C)c1=O	1.9	-0.5	9.7*	-0.3	-0.4	3.8
O=C(Nc1cccc(N2CCC(NCc3cccs3)CC2)c1)c1cccnc1	1.3	18.0	1.3	0.1	.	.
CN(Cc1ccn[nH]1)C(=O)c1cccc(OC2CCN(C(=O)C3CC3)CC2)c1	2.1	4.7	4.9*	0.1	-1.0	-21.8
COCCCNc1nc2c(S(=O)(=O)c3ccccc3)nnn2c2ccsc12	-6.9	-2.7	6.5*	0.4	0.6	8.6
CC1(CCc2ccccc2)NC(=O)NC1=O (stereo not drawn)	3.7	18.7	8.6*	0.1	0.8	11.8
Cc1cccc(-c2nc3s/c(=C\c4ccco4)c(=O)n3n2)c1	0.8	8.6	0.5	0.0	.	.
COc1cc2nc(Nc3ccncc3)nc(Nc3ccc(N4CCOCC4)cc3)c2cc1OC	-7.1	17.9	6.6*	-0.2	-0.3	-2.5
Cc1nc(N)sc1C(=O)N/N=C/c1c(F)cccc1Cl	-10.0	1.3	-1.6	0.2	.	.
Cc1cc(/C=C2\C(=N)N3N=C(c4ccccc4Cl)SC3=NC2=O)c(C)n1-c1ccc(F)cc1	0.8	11.3	-0.3	0.8	.	.
Oc1cccc(C(c2ccc3cccnc3c2O)N2CCCC2)c1 (stereo not drawn)	18.5	39.3	0.5	-1.3	.	.
CCCCOc1ccc(NC(=O)C(=O)NC(C)C)cc1	7.4	-11.9	5.6*	-0.2	0.5	0.2
CCCOC(=O)c1cc(-c2ccc(/C=C(\C#N)C(N)=C(C#N)C#N)o2)ccc1Cl	-8.1	21.0	-0.9	-0.2	.	.
O=C1N[C@@H](Cc2c[nH]c3ccccc23)C(=O)N2CCN(C(=O)c3ccccc3Cl)C[C@H]12	-14.7	5.5	0.7	0.1	.	.
COc1ccc(/C=N/NC(=O)CNC(=O)c2ccccc2Br)cc1OC	3.2	5.8	7.6*	0.0	0.2	-4.2
Cc1ccc(OC(C)C(=O)NNC(=O)c2cccc(C)c2)cc1 (stereo not drawn)	-8.6	3.4	-0.8	0.1	.	.
CCOC(=O)CSc1nnc(NC(=O)C2CCCCC2)s1	1.6	5.0	-1.1	0.0	.	.
CCc1nn(CC(=O)OC(C)C)c(=O)c2cc3oc(C)cc3n12	-18.6	6.6	5.4*	0.0	-0.6	-6.0
